In experiment [1] the target is Phospholipid hydroperoxide glutathione peroxidase GPX4 (Homo sapiens) (UniProt P36969). The experiment is described as follows: Primary qHTS Assay for Inhibitors of Recombinant Selenoprotein Glutathione Peroxidase 4 (GPX4) (AID 1845192). Also: nearly all actives have a fitted effect of over 65% in size. As to activity change, negative = inhibition: series mostly up to about 50 µM; % is scaled to controls: 0 for no effect and ±100 for the full control effect. Summed up:
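NADPH consumption followed by fluorescence at 340/450 nm, t=0 and after 15 min at room temperature. Reaction started with cumene hydroperoxide (0.5 mM final) after 30 min compound–GPX4 preincubation; final 200 nM GPX4, 100 nM GR, 1 mM GSH, 0.5 mM NADPH.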
Background: In qHTS, concentration-response curves come from the screen itself.

For experiment [2], the target named is Luciferin 4-monooxygenase (Photinus pyralis) (UniProt P08659). Description: Primary firefly luciferase (FLuc) qHTS assay for identification of artifact compounds. (AID 1845220). Also: nearly all actives have a fitted effect of over 60% in size. Also: potency is read from the fitted curve at half-maximal effect.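 As to activity change, negative = inhibition: series mostly up to about 54 µM; plate controls were DMSO vehicle for no effect and no enzyme for full effect.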 In outline: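 FLuc 10 nM; luciferin 10 uM; ATP 10 uM; Tris-acetate pH 7.6, Mg-acetate 10 mM; 15 min RT preincubation; 5 min reaction; luminescence.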
A short description of experiment [3]: Primary fluorescence-based thiol-reactive (MSTI) qHTS assay for identification of artifact compounds. (AID 1845221). Also: nearly all actives have a fitted effect of over 65% in size. Also: potency is read from the fitted curve at half-maximal effect.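 As to activity change, negative = thiol reactive: series mostly up to about 54 µM; thiol-reactive compounds lower the probe fluorescence signal.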 In outline:
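qHTS titration of compound; 4 uM MSTI, PBS pH 7.4, 2% DMSO; 1 h RT, dark; fluorescence 525/598 nm; normalized to Acetyl-MSTI and MSTI; 4-parameter Hill fit.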

The subject of experiment [4] is Nanoluciferase (engineered Oplophorus gracilirostris luciferase). The experiment is described as follows: Primary Nanoluciferase (NLuc) qHTS assay for identification of artifact compounds. (AID 1845222). Also: potency is read from the fitted curve at half-maximal effect.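 As to activity, negative = inhibition: NLuc secreted into diluted conditioned medium of S16 cells; series mostly up to about 54 µM; 0% = DMSO and -100% = no enzyme.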 Summed up: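 NLuc from S16 cell medium (1:55) plus test compounds, 15 min, room temperature. Luminescence after Nano-Glo (1:100) addition, 5 min.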

Values without a mark were called inactive. Records with an inconclusive call do not appear. Active and inactive are the calls of the source. Calls follow the shape of the dose curve; as a rule, active = well fitted curve in the direction sought with a large enough effect; inconclusive = small, poorly fitted or top-dose-only effect, or another doubt; inactive = no such curve, though single readings can be large; an effect the other way counts as inactive or inconclusive.

Phospholipid hydroperoxide glutathione peroxidase GPX4 (Homo sapiens), sequence (P36969 whole entry, looked up): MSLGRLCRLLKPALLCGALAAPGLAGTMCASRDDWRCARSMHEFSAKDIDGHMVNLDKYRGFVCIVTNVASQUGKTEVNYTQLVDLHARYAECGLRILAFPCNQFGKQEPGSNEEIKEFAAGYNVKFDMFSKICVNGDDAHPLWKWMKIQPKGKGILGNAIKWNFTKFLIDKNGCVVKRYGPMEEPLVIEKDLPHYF

In the case of `C=C1/C(=C/C=C2\CCC[C@@]3(C)C2CCC3[C@H](C)/C=C/[C@@H](O)C2CC2)C[C@@H](O)C[C@@H]1O` (stereo partly specified), the Potency entry in experiment [1], in experiment [2], in experiment [3] and in experiment [4] was “inactive” each time.

On to `CC(C)(C)c1ccc(-c2nc3c(N4CCN(Cc5ccc6nccnc6c5)CC4)cccc3[nH]2)cc1`, for which the Potency result in experiment [1] and in experiment [4] was “inactive” each time. Further, the Potency was 1.51 µM (active) in experiment [2] and 6.7 µM (active) in experiment [3].

For the compound `COCC(c1ccc(C(F)(F)F)cc1)N1CCN(C2(C)CCN(C(=O)c3c(C)ncnc3C)CC2)CC1C` (stereo unspecified), the Potency result in experiment [1], in experiment [2], in experiment [3] and in experiment [4] was “inactive” throughout.

As to `Nc1nc2c(s1)CCN(Cc1ccc(Cl)cc1)CC2`, the Potency entry in experiment [1], in experiment [2] and in experiment [4] was “inactive” each time.

In the case of `CCCCCCCOc1cc2c(cc1/C(C)=C/c1ccc(C(=O)O)cc1)C(C)(C)CCS2(=O)=O`, the Potency result in experiment [1], in experiment [2], in experiment [3] and in experiment [4] was “inactive” throughout.

`O=c1cc(NCCCN[C@@H]2CCOc3c(Br)cc(Br)cc32)[nH]c2ccsc12`: the Potency result in experiment [1], in experiment [2], in experiment [3] and in experiment [4] was “inactive” throughout.

Regarding `CC(=O)O[C@@H]1CC[C@@]2(C)[C@H](CC[C@@H]3[C@@H]2C[C@H](OC(C)=O)[C@]2(C)[C@@H](C(C)=O)CC[C@@H]32)C1`, the Potency entry in experiment [1], in experiment [2], in experiment [3] and in experiment [4] was “inactive” throughout.

`O=C(NCc1cccs1)c1cc2nc(-c3ccco3)cc(C(F)(F)Cl)n2n1`: the Potency result in experiment [1], in experiment [2] and in experiment [4] was “inactive” in each case.

For `C/C(=C\CCC(C)C1=CCC2(C)OC3=C(CC12)C(=O)C(O)CC3)CO` (stereo unspecified), the Potency entry in experiment [1], in experiment [2], in experiment [3] and in experiment [4] was “inactive” in each case.

On to `CCC(C(C)O)n1ncn(-c2ccc(N3CCN(c4ccc(OCC5COC(Cn6cncn6)(c6ccc(F)cc6F)C5)cc4)CC3)cc2)c1=O` (stereo unspecified), for which the Potency result in experiment [1], in experiment [2] and in experiment [4] was “inactive” in each case.

For `Cc1cc2c(F)c(Oc3ncnn4cc(OCC(C)OC(=O)C(C)N)c(C)c34)ccc2[nH]1` (stereo unspecified), the Potency entry in experiment [1], in experiment [2], in experiment [3] and in experiment [4] was “inactive” throughout.

For `CNC1CN(c2ccc3c(=O)c(C(=O)O)cn(-c4nccs4)c3n2)CC1OC` (stereo unspecified), the activity change, negative = inhibition in experiment [1] was -2.33% [at 9.73 µM]; in experiment [2], -6.28% [at 11.6 µM]. For the same compound, the activity change, negative = thiol reactive in experiment [3] was -3.65% [at 11.5 µM]. Also, in experiment [4], the activity, negative = inhibition was -7.32% [at 11.6 µM].

Turning to `Cc1nc(NC(=O)N2CCCC2C(N)=O)sc1-c1ccnc(C(C)(C)C(F)(F)F)c1` (stereo unspecified), the Potency entry in experiment [1], in experiment [2], in experiment [3] and in experiment [4] was “inactive” in each case.

`O=C1C[C@]23C=CCN4CCC5c6cc7c(cc6N1[C@@]5(CC2)C43)OCO7` (stereo partly specified): the Potency entry in experiment [1], in experiment [2] and in experiment [4] was “inactive” each time.

For the compound `CCN(CC)C(=O)C(c1ccccc1)N1CCN(c2ccc(NC(=O)c3ccccc3-c3cccnc3)cc2F)CC1` (stereo unspecified), the Potency entry in experiment [1], in experiment [2] and in experiment [4] was “inactive” each time.

Take `O=C(NS(=O)(=O)c1ccc(Br)s1)c1ccc(Cl)cc1Cl`: the Potency entry in experiment [1] and in experiment [2] was “inactive” throughout. Also, the Potency in experiment [4] was 6.75 µM (active).

`CC(C)(F)CC(NC(c1ccc(-c2ccc(S(C)(=O)=O)cc2)cc1)C(F)(F)F)C(=O)NC1(C#N)CC1` (stereo unspecified): the Potency result in experiment [1], in experiment [2], in experiment [3] and in experiment [4] was “inactive” each time.

Regarding `CCNc1nc(Nc2cc(F)c(C(=O)N3CCOCC3)cc2OC)ncc1C(F)(F)F`, the Potency result in experiment [1], in experiment [2], in experiment [3] and in experiment [4] was “inactive” throughout.

As to `NC(=O)c1cnc(N[C@@H]2CCCC[C@H]2N)nc1Nc1cccc(-n2nccn2)c1`, the Potency result in experiment [1], in experiment [2], in experiment [3] and in experiment [4] was “inactive” throughout.

With `CC(=O)O[C@@]12CO[C@@H]1C[C@H](O)[C@@]1(C)C(=O)[C@H](O)C3=C(C)[C@@H](OC(=O)[C@H](O)[C@@H](NC(=O)OC(C)(C)C)c4ccccc4)C[C@@](O)([C@@H](OC(=O)c4ccccc4)C12)C3(C)C` (stereo partly specified), the Potency result in experiment [1], in experiment [2], in experiment [3] and in experiment [4] was “inactive” in each case.

On to `CNCc1cc(-c2ccccc2F)n(S(=O)(=O)c2cccnc2)c1`, for which the Potency entry in experiment [1], in experiment [2], in experiment [3] and in experiment [4] was “inactive” in each case.

On to `CC(=O)O[C@H]1C[C@H](OC(C)=O)[C@]2(C)[C@H](CC[C@@]34O[C@@H]3C3=C(C)C(=O)O[C@@H]3C[C@H]42)C1(C)C`, for which the Potency result in experiment [1], in experiment [2] and in experiment [4] was “inactive” each time.

(Values after PubChem BioAssay (NCATS).)
